# According to PubChem BioAssay (NCATS):
# Inconclusive results are not listed. Entries that show only a call come without a potency. The source made the active and inactive calls. Calls come from the whole dose curve.
# How the values were obtained:
# [1] = Confirmatory qHTS for VERO E6 Cytotoxicity Assay: Counterscreen for SARS-CoV-2 CPE Assay (AID 1508605); note: nearly all actives have a fitted effect of over 60% in size
# [2] = Confirmatory qHTS for activators (rescue) of SARS-CoV-2 Cytopathic Effect (CPE) (AID 1508606); note: nearly all actives have a fitted effect of over 70% in size
# [3] = Primary qHTS for Huh7 cytotoxicity: counterscreen for inhibitors of MERS-S pseudotyped particle cell entry (AID 1479147)
# [4] = Primary qHTS for inhibitors of SARS-S pseudo-typed particle cell entry (AID 1479145); note: nearly all actives have a fitted effect of over 45% in size
# [5] = Primary qHTS for Vero E6 cytotoxicity: counterscreen for inhibitors of SARS-S pseudo-typed particle cell entry (AID 1479150)
# [6] = Primary qHTS for inhibitors of MERS-S pseudo-typed particle cell entry (AID 1479149); note: nearly all actives have a fitted effect of over 60% in size
# Potency is the fitted concentration of half-maximal effect.
smiles,measurement,setting,value
CN(C)CC/C=C1\c2ccccc2Sc2ccc(Cl)cc21,Potency,[1],inactive
same,Potency,[2],8.91 µM (active)
Clc1ccccc1C(c1ccccc1)(c1ccccc1)n1ccnc1,Potency,[3],inactive
CCCCOc1cc(C(=O)NCCN(CC)CC)c2ccccc2n1,Potency,[4],14.1 µM (active)
same,Potency,[5],inactive
same,Potency,[1],inactive
CNC[C@H](O)c1ccc(O)c(O)c1,Potency,[4],inactive
same,Potency,[6],inactive
same,Potency,[5],inactive
CC(C)N=C(N)/N=C(\N)Nc1ccc(Cl)cc1,Potency,[3],inactive
same,Potency,[6],inactive
COc1ccc(-c2cc(C(F)F)nn2-c2ccc(S(N)(=O)=O)cc2)cc1F,Potency,[4],inactive
same,Potency,[3],inactive
same,Potency,[5],inactive
Oc1ccc(O)cc1,Potency,[4],inactive
same,Potency,[5],inactive
N/C(=N\N=C\c1ccc(Cl)cc1)N/N=C/c1ccc(Cl)cc1,Potency,[3],inactive
same,Potency,[6],inactive
O=C(O)c1cccc(-c2noc(-c3ccccc3F)n2)c1,Potency,[4],inactive
same,Potency,[6],inactive
CC[C@H](c1ccc(O)cc1)[C@@H](CC)c1ccc(O)cc1,Potency,[4],inactive
same,Potency,[3],inactive
same,Potency,[5],inactive
C[C@]12CCC(=O)C=C1[C@@H]1C[C@@H]1[C@H]1[C@@H]3[C@@H]4C[C@@H]4[C@@]4(CCC(=O)O4)[C@@]3(C)CC[C@@H]12,Potency,[4],inactive
same,Potency,[3],inactive
same,Potency,[5],inactive
CCN(CC)CCCN(c1ccccc1)C1Cc2ccccc2C1,Potency,[4],17.8 µM (active)
same,Potency,[5],inactive
Cc1cc2nc3ccc(=[N+](C)C)cc-3sc2cc1N,Potency,[4],14.1 µM (active)
same,Potency,[6],17.8 µM (active)
CCCCOc1cc(C(=O)OCCN(CC)CC)ccc1N,Potency,[4],inactive
same,Potency,[5],inactive
CCCCCCCCCCCCOCCOCCOCCOCCOCCOCCOCCOCCOCCO,Potency,[3],inactive
same,Potency,[6],8.91 µM (active)
COc1ccc(-c2nc3ccc(C4=NNC(=O)CC4C)cc3[nH]2)cc1 (stereo unspecified),Potency,[4],inactive
same,Potency,[6],inactive
same,Potency,[5],inactive
Oc1ccc(Cl)cc1Cc1cc(Cl)ccc1O,Potency,[3],inactive
CC(C)=CCC/C(C)=C/CC/C(C)=C/C(=O)OCC(=O)[C@@]1(O)CC[C@H]2[C@@H]3CCC4=CC(=O)C=C[C@]4(C)[C@H]3[C@@H](O)C[C@@]21C,Potency,[4],inactive
same,Potency,[5],inactive
OCc1cc(C(O)CNCCCCCCOCCCCc2ccccc2)ccc1O (stereo unspecified),Potency,[4],inactive
same,Potency,[5],inactive
CN(C)c1ccc(C(=C2C=CC(=[N+](C)C)C=C2)c2ccc(N(C)C)cc2)cc1,Potency,[4],1 µM (active)
same,Potency,[6],1.12 µM (active)
CC1=C(C(=O)OC(C)C)C(c2cccc([N+](=O)[O-])c2)C(C(=O)OC2CN(C(c3ccccc3)c3ccccc3)C2)=C(N)N1 (stereo unspecified),Potency,[3],inactive
same,Potency,[6],inactive
C#C[C@]1(O)CC[C@H]2[C@@H]3CCc4cc(O)ccc4[C@H]3CC[C@@]21C,Potency,[4],inactive
same,Potency,[5],inactive
COc1ccc(-n2nc(CCC(=O)N(C)O)cc2-c2ccc(Cl)cc2)cc1,Potency,[4],inactive
same,Potency,[5],inactive
CN(C)c1ccc(C(=C2C=CC(=[N+](C)C)C=C2)c2ccccc2)cc1,Potency,[4],2.24 µM (active)
same,Potency,[6],0.891 µM (active)
CN(C)CCCOC1(Cc2ccccc2)CCCCCC1,Potency,[3],inactive
same,Potency,[6],inactive
same,Potency,[5],inactive
OC[C@H]1O[C@@H](n2cnc3c(=S)nc[nH]c32)[C@H](O)[C@@H]1O,Potency,[4],inactive
same,Potency,[6],inactive
CCN(CC)CCOC(=O)C(Cc1cccc2ccccc12)CC1CCCO1 (stereo unspecified),Potency,[3],inactive
same,Potency,[6],inactive
same,Potency,[5],inactive
C1CCC(C(CC2CCCCN2)C2CCCCC2)CC1 (stereo unspecified),Potency,[4],25.1 µM (active)
same,Potency,[6],10 µM (active)
O=C(Nc1ccc([N+](=O)[O-])cc1Cl)c1cc(Cl)ccc1O,Potency,[4],0.501 µM (active)
same,Potency,[6],2 µM (active)
same,Potency,[5],1.58 µM (active)
C[n+]1cc2c3c(ccc2c2ccc4cc5c(cc4c21)OCO5)OCO3,Potency,[3],8.91 µM (active)
CC(=O)Oc1ccc(C2(c3ccc(OC(C)=O)cc3)Oc3ccccc3NC2=O)cc1,Potency,[3],inactive
same,Potency,[6],inactive
CN1CCCC(CC2c3ccccc3Sc3ccccc32)C1 (stereo unspecified),Potency,[4],20 µM (active)
same,Potency,[5],inactive
CCN(CC)CC(=O)OCC(=O)[C@@]1(O)CC[C@H]2[C@@H]3CCC4=CC(=O)CC[C@]4(C)[C@H]3[C@@H](O)C[C@@]21C,Potency,[4],inactive
same,Potency,[3],inactive
same,Potency,[5],inactive
Oc1c(Cl)cc(Cl)cc1Sc1cc(Cl)cc(Cl)c1O,Potency,[3],inactive
CCCCCCc1ccc(O)cc1O,Potency,[4],inactive
same,Potency,[6],0.891 µM (active)
same,Potency,[5],inactive
N=C(N)c1ccc(OCCCOc2ccc(C(=N)N)cc2)cc1,Potency,[3],inactive
Oc1c(I)cc(Cl)c2cccnc12,Potency,[4],inactive
same,Potency,[5],inactive
same,Potency,[1],3.16 µM (active)
COc1ccc(CCN(C)CCCC(C#N)(c2cc(OC)c(OC)c(OC)c2)C(C)C)cc1OC (stereo unspecified),Potency,[3],inactive
same,Potency,[6],inactive
CCC(CN)=C(c1ccccc1)c1ccccc1,Potency,[4],inactive
same,Potency,[3],inactive
same,Potency,[5],inactive
C/C=C(/C(=C/C)c1ccc(O)cc1)c1ccc(O)cc1,Potency,[3],inactive
same,Potency,[6],inactive
same,Potency,[5],inactive
CN1CCN(C2=Nc3ccccc3Sc3ccc(Cl)cc32)CC1,Potency,[3],inactive
same,Potency,[6],inactive
same,Potency,[5],inactive
Nc1ccn([C@H]2CC[C@@H](CO)O2)c(=O)n1,Potency,[3],inactive
same,Potency,[6],inactive
same,Potency,[5],inactive
CCOC(=O)[C@H](CCc1ccccc1)N[C@@H](C)C(=O)N1C(=O)N(C)C[C@H]1C(=O)O,Potency,[3],inactive
same,Potency,[6],inactive
same,Potency,[5],inactive
CCOCCn1c(N2CCCN(C)CC2)nc2ccccc21,Potency,[3],inactive
same,Potency,[6],inactive
same,Potency,[5],inactive
CCCC(=O)OC[C@@H](OC(=O)CCC)[C@@H](OC(=O)CCC)[C@H](Cn1c2nc(=O)[nH]c(=O)c-2nc2cc(C)c(C)cc21)OC(=O)CCC,Potency,[3],inactive
same,Potency,[6],inactive
same,Potency,[5],inactive
CN(C)CC[C@@H](c1ccc(Cl)cc1)c1ccccn1,Potency,[3],inactive
same,Potency,[6],inactive
same,Potency,[5],inactive
CCCCC(CC)COC(=O)C(C#N)=C(c1ccccc1)c1ccccc1 (stereo unspecified),Potency,[3],inactive
same,Potency,[6],inactive
same,Potency,[5],inactive
CN1CCN(c2c(F)cc3c(=O)c(C(=O)O)cn(CCF)c3c2F)CC1,Potency,[3],inactive
same,Potency,[6],inactive
same,Potency,[5],inactive
CC(=O)OCC(=O)NCCCOc1cccc(CN2CCCCC2)c1,Potency,[3],inactive
same,Potency,[6],inactive
same,Potency,[5],inactive
COc1ccc2cc3[n+](cc2c1OC)CCc1cc2c(cc1-3)OCO2,Potency,[3],inactive
same,Potency,[6],12.6 µM (active)
same,Potency,[5],inactive
CCCCCCOC(=O)NC(=N)c1ccc(NCc2nc3cc(C(=O)N(CCC(=O)OCC)c4ccccn4)ccc3n2C)cc1,Potency,[3],inactive
same,Potency,[6],10 µM (active)
same,Potency,[5],inactive
O=C(OCC(O)CO)c1ccccc1Nc1ccnc2c(C(F)(F)F)cccc12 (stereo unspecified),Potency,[3],inactive
same,Potency,[6],inactive
same,Potency,[5],inactive
CCOc1ccccc1C(N)=O,Potency,[3],inactive
same,Potency,[6],inactive
same,Potency,[5],inactive
O=C1OC(c2ccc(O)cc2)(c2ccc(O)cc2)c2ccccc21,Potency,[3],inactive
same,Potency,[6],inactive
same,Potency,[5],inactive
